# Laboratory results reported in PubChem BioAssay AID1159580 (chemical genetic matrix, 2015).
# Out of some 5,500 compounds screened, about 2,000 (36%) were called active. Inconclusive results (about 18%) are left out. This is one part of the list. Unmarked numbers belong to inactive results. No stated cut-off is given here; in the data, active means normalized growth mostly below about 0.91 (no sharp cut-off); inconclusive means no clear call, values can overlap the other calls; inactive means mostly above about 0.92.
# Experiment: chemical genetic growth profiling, strain panel (AID 1159580);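 further: tested at 20 µM; growth read once vehicle control cultures reached saturation at 30 °C; 1 = growth at the plate median or of vehicle wells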
# Details: S. cerevisiae deletion strains, growth OD
structure (smiles),measurement,setting,value
Cc1ccc(/C=C2\CSc3ccc(F)cc3C2=O)cc1,normalized growth,"locus YAR019C, strain CDC15, stronger effect = lower value",0.942
same,normalized growth,"locus YBL105C, strain PKC1, stronger effect = lower value",0.955
same,normalized growth,"locus YBR135W, strain CKS1, stronger effect = lower value",0.953
same,normalized growth,"locus YBR136W, strain MEC1, stronger effect = lower value",0.953
same,normalized growth,"locus YBR160W, strain CDC28, stronger effect = lower value",0.959
same,normalized growth,"locus YDL017W, strain CDC7, stronger effect = lower value",0.958
same,normalized growth,"locus YDL028C, strain MPS1, stronger effect = lower value",0.932
same,normalized growth,"locus YDL101C, strain DUN1, stronger effect = lower value",0.971
same,normalized growth,"locus YDL108W, strain KIN28, stronger effect = lower value",0.93
same,normalized growth,"locus YDL132W, strain cdc53, stronger effect = lower value",0.937
same,normalized growth,"locus YDL214C, strain PRR2, stronger effect = lower value",0.892
same,normalized growth,"locus YDR052C, strain DBF4, stronger effect = lower value",0.972
same,normalized growth,"locus YDR054C, strain cdc34, stronger effect = lower value",0.94
same,normalized growth,"locus YDR226W, strain ADK1, stronger effect = lower value",0.952
same,normalized growth,"locus YDR477W, strain SNF1, stronger effect = lower value",0.892
same,normalized growth,"locus YER123W, strain YCK3, stronger effect = lower value",0.864
same,normalized growth,"locus YER133W, strain GLC7, stronger effect = lower value",0.902
same,normalized growth,"locus YFL009W, strain cdc4, stronger effect = lower value",0.904
same,normalized growth,"locus YFL029C, strain CAK1, stronger effect = lower value",0.946
same,normalized growth,"locus YFR003C, strain YPI1, stronger effect = lower value",0.954
same,normalized growth,"locus YFR019W, strain FAB1, stronger effect = lower value",0.934
same,normalized growth,"locus YFR028C, strain CDC14, stronger effect = lower value",0.935
same,normalized growth,"locus YGR040W, strain KSS1, stronger effect = lower value",0.889
same,normalized growth,"locus YGR052W, strain FMP48, stronger effect = lower value",0.91
same,normalized growth,"locus YGR092W, strain DBF2, stronger effect = lower value",0.86
same,normalized growth,"locus YHR030C, strain SLT2, stronger effect = lower value",0.706 (active)
same,normalized growth,"locus YHR079C, strain IRE1, stronger effect = lower value",0.856
same,normalized growth,"locus YHR082C, strain KSP1, stronger effect = lower value",0.915
same,normalized growth,"locus YHR205W, strain SCH9, stronger effect = lower value",0.845
same,normalized growth,"locus YIL147C, strain SLN1, stronger effect = lower value",0.953
same,normalized growth,"locus YJL095W, strain BCK1, stronger effect = lower value",0.859
same,normalized growth,"locus YJL128C, strain PBS2, stronger effect = lower value",0.888
same,normalized growth,"locus YJL157C, strain FAR1, stronger effect = lower value",0.906
same,normalized growth,"locus YJR016C, strain ILV3, stronger effect = lower value",0.956
same,normalized growth,"locus YJR066W, strain TOR1 (second series), stronger effect = lower value",0.869
same,normalized growth,"locus YJR066W, strain TOR1, stronger effect = lower value",0.862
same,normalized growth,"locus YKL048C, strain ELM1, stronger effect = lower value",0.92
same,normalized growth,"locus YKL067W, strain YNK1, stronger effect = lower value",0.885
same,normalized growth,"locus YKL101W, strain HSL1, stronger effect = lower value",0.895
same,normalized growth,"locus YKL193C, strain SDS22, stronger effect = lower value",0.938
same,normalized growth,"locus YKL203C, strain TOR2, stronger effect = lower value",0.985
same,normalized growth,"locus YLR113W, strain HOG1, stronger effect = lower value",0.697 (active)
same,normalized growth,"locus YLR133W, strain CKI1, stronger effect = lower value",0.915
same,normalized growth,"locus YLR403W, strain SFP1, stronger effect = lower value",0.898
same,normalized growth,"locus YML070W, strain DAK1, stronger effect = lower value",0.882
same,normalized growth,"locus YMR001C, strain CDC5, stronger effect = lower value",0.944
same,normalized growth,"locus YMR205C, strain PFK2 (second series), stronger effect = lower value",0.911
same,normalized growth,"locus YMR277W, strain FCP1, stronger effect = lower value",0.923
same,normalized growth,"locus YNL006W, strain LST8, stronger effect = lower value",0.952
same,normalized growth,"locus YNL020C, strain ARK1, stronger effect = lower value",0.915
same,normalized growth,"locus YNL161W, strain CBK1, stronger effect = lower value",0.955
same,normalized growth,"locus YNL183C, strain NPR1, stronger effect = lower value",0.903
same,normalized growth,"locus YNL207W, strain RIO2, stronger effect = lower value",0.945
same,normalized growth,"locus YNL222W, strain SSU72, stronger effect = lower value",0.937
same,normalized growth,"locus YNL307C, strain MCK1 (second series), stronger effect = lower value",0.85
same,normalized growth,"locus YOL078W, strain AVO1, stronger effect = lower value",0.945
same,normalized growth,"locus YOL136C, strain PFK27, stronger effect = lower value",0.881
same,normalized growth,"locus YOR061W, strain CKA2, stronger effect = lower value",0.887
same,normalized growth,"locus YOR119C, strain RIO1, stronger effect = lower value",0.932
same,normalized growth,"locus YOR231W, strain MKK1, stronger effect = lower value",0.835
same,normalized growth,"locus YOR329C, strain SCD5, stronger effect = lower value",0.956
same,normalized growth,"locus YPL031C, strain PHO85, stronger effect = lower value",0.896
same,normalized growth,"locus YPL153C, strain RAD53, stronger effect = lower value",0.888
same,normalized growth,"locus YPL204W, strain HRR25, stronger effect = lower value",0.876
same,normalized growth,"locus YPL209C, strain IPL1, stronger effect = lower value",0.952
same,normalized growth,"locus YPL256C, strain CLN2, stronger effect = lower value",0.831 (active)
same,normalized growth,"locus YPR025C, strain CCL1, stronger effect = lower value",0.958
same,normalized growth,"locus YPR106W, strain ISR1, stronger effect = lower value",0.952
same,normalized growth,"locus YPR111W, strain DBF20, stronger effect = lower value",0.916
same,normalized growth,"strain NNK1, stronger effect = lower value",0.946
same,normalized growth,"strain TSCII, stronger effect = lower value",0.942
